# From publication PMC7862700, “An all-to-all approach to the identification of sequence-specific readers for epigenetic DNA modifications on cytosine”
# Legend:
# Assay in all cases: DAPPL (digital affinity profiling via proximity ligation, sequencing); 10 mM Tris-HCl pH 7.5, 50 mM NaCl, 1 mM DTT, 4% glycerol, room temperature, 30 min; GST-TFs on glutathione beads, 16-mer random dsDNA library, 0.1% formaldehyde crosslink after washing; high values mean tight binding
# [1] = biological target: T1, FLI1 (Homo sapiens, UniProt Q01543 1-452); conditions: protein: recombinant; tags: N-terminal GST; dsDNA, one strand shown
# T1 sequence: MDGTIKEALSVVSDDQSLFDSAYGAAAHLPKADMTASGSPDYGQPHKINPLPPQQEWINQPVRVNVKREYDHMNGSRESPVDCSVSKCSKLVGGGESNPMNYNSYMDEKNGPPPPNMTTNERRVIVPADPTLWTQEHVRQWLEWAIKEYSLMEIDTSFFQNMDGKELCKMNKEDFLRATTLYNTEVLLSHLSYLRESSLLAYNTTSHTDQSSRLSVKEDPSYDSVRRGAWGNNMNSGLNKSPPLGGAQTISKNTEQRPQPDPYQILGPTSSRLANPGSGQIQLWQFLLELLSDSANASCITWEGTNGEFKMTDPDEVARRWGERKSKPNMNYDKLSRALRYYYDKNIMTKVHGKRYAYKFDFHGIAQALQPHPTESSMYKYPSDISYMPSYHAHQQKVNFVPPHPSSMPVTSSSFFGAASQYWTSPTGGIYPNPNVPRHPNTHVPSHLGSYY
# Procedure, shortened: (§1)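 Each value of binding signal is a hexamer's read frequency for a factor divided by the same hexamer's frequency in the tag-only sample. Barcoded, bead-captured GST fusions of human transcription factors made in yeast were pooled with that sample and incubated with 200 nmole of a random double-stranded 16-mer DNA library in Tris/NaCl/DTT/glycerol buffer at room temperature for 30 min. Washing, 0.1% formaldehyde crosslinking, proximity ligation, PCR and Illumina NextSeq500 sequencing followed.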
# [2] = biological target: T2, ELK1 (Homo sapiens, UniProt P19419 1-428); conditions: protein: recombinant; tags: N-terminal GST; dsDNA, one strand shown
# T2 sequence: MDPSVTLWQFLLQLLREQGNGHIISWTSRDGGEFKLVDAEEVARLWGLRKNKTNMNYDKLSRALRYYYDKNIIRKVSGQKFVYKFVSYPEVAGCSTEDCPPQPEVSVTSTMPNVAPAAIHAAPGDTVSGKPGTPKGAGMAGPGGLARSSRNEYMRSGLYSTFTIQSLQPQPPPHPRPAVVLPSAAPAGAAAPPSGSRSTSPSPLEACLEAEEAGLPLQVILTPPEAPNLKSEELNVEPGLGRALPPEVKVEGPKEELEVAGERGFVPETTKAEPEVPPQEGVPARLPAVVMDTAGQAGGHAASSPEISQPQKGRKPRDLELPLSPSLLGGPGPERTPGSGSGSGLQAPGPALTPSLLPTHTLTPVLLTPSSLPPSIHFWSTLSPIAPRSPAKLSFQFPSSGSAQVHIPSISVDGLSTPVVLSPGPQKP
# Procedure, shortened: as §1
# [3] = biological target: T3, GABPA (Homo sapiens, UniProt Q06546 1-454); conditions: protein: recombinant; tags: N-terminal GST; dsDNA, one strand shown
# T3 sequence: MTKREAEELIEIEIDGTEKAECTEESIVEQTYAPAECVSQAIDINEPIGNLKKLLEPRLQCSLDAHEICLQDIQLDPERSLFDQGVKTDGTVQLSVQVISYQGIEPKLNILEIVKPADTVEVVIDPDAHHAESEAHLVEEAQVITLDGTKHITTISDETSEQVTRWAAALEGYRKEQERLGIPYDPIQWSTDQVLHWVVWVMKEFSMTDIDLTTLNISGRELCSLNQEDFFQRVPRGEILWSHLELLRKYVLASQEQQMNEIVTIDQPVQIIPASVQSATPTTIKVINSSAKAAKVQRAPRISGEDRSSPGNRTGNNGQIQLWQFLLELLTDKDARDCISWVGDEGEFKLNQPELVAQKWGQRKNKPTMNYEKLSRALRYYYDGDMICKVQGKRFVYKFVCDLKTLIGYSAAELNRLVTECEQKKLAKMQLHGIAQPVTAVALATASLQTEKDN
# Procedure, shortened: as §1
# [4] = biological target: T4, ERG (Homo sapiens, UniProt P11308 1-479); conditions: protein: recombinant; tags: N-terminal GST; dsDNA, one strand shown
# T4 sequence: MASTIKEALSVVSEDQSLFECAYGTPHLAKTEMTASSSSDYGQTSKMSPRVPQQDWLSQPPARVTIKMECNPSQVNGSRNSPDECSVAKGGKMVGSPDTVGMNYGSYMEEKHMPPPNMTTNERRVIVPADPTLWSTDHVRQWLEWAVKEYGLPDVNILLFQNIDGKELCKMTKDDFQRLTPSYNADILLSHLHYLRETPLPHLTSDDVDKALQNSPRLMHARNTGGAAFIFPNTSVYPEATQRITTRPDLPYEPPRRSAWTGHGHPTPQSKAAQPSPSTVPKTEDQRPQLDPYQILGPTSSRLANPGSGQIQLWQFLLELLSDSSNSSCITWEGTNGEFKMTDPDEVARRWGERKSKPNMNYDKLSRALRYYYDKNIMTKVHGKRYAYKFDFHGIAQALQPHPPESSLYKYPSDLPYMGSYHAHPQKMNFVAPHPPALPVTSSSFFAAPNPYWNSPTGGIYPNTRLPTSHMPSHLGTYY
# Procedure, shortened: as §1
# [5] = biological target: ELF1 (Homo sapiens, UniProt P32519 1-619); conditions: protein: recombinant; tags: N-terminal GST; dsDNA, one strand shown
# Chain of ELF1 (P32519 whole entry): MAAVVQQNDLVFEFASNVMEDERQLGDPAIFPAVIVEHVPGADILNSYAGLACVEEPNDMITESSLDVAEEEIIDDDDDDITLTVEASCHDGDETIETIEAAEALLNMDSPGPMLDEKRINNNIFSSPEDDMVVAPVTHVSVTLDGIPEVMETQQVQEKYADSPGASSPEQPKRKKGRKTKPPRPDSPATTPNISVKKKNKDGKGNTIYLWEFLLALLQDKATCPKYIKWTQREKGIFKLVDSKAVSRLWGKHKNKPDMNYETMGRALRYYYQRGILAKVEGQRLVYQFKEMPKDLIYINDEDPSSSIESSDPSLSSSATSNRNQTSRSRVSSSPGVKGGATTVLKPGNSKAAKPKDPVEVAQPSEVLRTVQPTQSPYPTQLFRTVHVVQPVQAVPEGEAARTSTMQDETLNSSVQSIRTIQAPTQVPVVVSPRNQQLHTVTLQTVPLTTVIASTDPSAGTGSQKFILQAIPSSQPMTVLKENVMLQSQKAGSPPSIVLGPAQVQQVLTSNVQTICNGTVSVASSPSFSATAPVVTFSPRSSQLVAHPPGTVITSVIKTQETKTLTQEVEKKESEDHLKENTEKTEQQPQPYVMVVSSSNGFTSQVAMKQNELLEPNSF
# Procedure, shortened: as §1
# [6] = biological target: T5, EHF (Homo sapiens, UniProt Q9NZC4 1-300); conditions: protein: recombinant; tags: N-terminal GST; dsDNA, one strand shown
# T5 sequence: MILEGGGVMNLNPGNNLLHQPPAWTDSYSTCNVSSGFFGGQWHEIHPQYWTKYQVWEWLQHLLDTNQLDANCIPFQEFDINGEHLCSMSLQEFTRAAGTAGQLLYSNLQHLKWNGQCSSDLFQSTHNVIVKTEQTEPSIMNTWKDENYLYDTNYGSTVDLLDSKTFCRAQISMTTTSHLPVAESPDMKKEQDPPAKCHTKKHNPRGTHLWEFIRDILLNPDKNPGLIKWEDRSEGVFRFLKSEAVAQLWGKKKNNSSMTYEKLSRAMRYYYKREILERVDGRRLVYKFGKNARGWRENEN
# Procedure, shortened: as §1
# [7] = biological target: SPI1 (Homo sapiens, UniProt P17947 1-270); conditions: protein: recombinant; tags: N-terminal GST; dsDNA, one strand shown
# Procedure, shortened: as §1
# [8] = biological target: SPIB (Homo sapiens, UniProt Q01892 1-262); conditions: protein: recombinant; tags: N-terminal GST; dsDNA, one strand shown
# Chain of SPIB (Q01892 whole entry): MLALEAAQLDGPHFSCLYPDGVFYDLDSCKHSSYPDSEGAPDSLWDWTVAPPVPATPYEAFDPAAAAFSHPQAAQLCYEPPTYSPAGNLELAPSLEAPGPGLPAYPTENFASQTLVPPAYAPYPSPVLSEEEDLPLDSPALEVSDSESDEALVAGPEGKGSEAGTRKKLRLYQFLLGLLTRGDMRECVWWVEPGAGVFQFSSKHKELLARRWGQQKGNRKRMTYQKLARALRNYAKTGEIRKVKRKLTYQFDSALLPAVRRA
# Procedure, shortened: as §1
# [9] = biological target: T6, ELK3 (Homo sapiens, UniProt P41970 1-407); conditions: protein: recombinant; tags: N-terminal GST; dsDNA, one strand shown
# T6 sequence: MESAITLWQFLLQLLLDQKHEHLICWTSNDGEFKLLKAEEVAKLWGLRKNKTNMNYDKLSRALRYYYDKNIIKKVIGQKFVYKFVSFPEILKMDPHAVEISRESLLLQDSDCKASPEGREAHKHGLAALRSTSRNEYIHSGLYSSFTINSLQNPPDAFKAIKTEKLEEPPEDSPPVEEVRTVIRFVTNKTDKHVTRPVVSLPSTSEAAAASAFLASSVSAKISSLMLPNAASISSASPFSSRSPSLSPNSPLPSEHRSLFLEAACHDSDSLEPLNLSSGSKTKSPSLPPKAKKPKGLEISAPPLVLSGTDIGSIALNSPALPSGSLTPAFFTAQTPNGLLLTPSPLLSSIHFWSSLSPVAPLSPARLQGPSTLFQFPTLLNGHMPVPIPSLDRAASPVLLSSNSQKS
# Procedure, shortened: as §1
# [10] = biological target: T7, FEV (Homo sapiens, UniProt Q99581 1-238); conditions: protein: recombinant; tags: N-terminal GST; dsDNA, one strand shown
# T7 sequence: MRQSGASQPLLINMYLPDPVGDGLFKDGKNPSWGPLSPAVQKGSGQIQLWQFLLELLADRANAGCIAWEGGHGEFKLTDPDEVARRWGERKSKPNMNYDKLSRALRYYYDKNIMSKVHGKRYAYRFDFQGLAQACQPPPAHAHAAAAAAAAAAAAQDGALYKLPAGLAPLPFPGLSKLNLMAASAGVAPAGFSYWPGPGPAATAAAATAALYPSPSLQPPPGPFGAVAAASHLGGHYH
# Procedure, shortened: as §1
# [11] = biological target: ETV5 (Homo sapiens, UniProt P41161 1-510); conditions: protein: recombinant; tags: N-terminal GST; dsDNA, one strand shown
# Chain of ETV5 (P41161 whole entry): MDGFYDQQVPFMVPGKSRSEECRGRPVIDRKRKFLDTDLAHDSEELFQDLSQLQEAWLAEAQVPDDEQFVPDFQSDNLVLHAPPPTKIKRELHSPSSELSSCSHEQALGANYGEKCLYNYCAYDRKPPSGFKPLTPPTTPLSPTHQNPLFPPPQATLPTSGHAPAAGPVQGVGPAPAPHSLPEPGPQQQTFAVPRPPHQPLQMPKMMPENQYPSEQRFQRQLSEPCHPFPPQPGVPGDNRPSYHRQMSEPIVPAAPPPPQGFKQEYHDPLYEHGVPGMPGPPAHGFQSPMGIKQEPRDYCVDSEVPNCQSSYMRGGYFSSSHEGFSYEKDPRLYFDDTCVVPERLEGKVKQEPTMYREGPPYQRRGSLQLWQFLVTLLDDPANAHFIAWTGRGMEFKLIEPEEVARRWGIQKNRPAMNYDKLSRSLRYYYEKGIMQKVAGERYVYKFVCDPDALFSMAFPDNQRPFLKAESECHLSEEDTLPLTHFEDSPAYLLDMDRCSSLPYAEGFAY
# Procedure, shortened: as §1
# [12] = biological target: HSF1 (Homo sapiens, UniProt Q00613 1-529); conditions: protein: recombinant; tags: N-terminal GST; chain copies: 3; dsDNA, one strand shown
# Chain of HSF1 (Q00613 whole entry): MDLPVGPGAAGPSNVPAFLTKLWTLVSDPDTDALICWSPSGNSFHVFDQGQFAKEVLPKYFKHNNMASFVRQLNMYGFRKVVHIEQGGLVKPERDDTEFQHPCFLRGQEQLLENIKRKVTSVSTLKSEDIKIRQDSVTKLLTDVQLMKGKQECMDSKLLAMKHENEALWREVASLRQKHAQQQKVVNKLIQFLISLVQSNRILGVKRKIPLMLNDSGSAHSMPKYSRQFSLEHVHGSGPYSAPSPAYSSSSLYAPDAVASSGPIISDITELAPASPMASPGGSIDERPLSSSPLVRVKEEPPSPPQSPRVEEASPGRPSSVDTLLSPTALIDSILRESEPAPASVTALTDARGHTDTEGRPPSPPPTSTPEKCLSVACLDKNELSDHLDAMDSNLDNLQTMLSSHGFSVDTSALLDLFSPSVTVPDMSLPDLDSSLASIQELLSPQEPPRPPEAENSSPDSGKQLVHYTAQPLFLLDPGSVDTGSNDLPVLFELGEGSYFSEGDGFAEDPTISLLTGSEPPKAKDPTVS
# Procedure, shortened: as §1
# [13] = biological target: T8, SPIC (Homo sapiens, UniProt Q8N5J4 1-248); conditions: protein: recombinant; tags: N-terminal GST; dsDNA, one strand shown
# T8 sequence: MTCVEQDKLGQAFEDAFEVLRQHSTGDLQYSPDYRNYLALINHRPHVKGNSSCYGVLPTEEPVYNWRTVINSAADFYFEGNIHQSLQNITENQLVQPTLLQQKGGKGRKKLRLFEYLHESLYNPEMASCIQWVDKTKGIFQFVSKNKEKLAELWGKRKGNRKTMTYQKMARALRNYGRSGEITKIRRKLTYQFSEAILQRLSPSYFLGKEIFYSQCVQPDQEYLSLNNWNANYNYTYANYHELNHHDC
# Procedure, shortened: as §1
# [14] = biological target: ELF4 (Homo sapiens, UniProt Q99607 1-663); conditions: protein: recombinant; tags: N-terminal GST; dsDNA, one strand shown
# Chain of ELF4 (Q99607 whole entry): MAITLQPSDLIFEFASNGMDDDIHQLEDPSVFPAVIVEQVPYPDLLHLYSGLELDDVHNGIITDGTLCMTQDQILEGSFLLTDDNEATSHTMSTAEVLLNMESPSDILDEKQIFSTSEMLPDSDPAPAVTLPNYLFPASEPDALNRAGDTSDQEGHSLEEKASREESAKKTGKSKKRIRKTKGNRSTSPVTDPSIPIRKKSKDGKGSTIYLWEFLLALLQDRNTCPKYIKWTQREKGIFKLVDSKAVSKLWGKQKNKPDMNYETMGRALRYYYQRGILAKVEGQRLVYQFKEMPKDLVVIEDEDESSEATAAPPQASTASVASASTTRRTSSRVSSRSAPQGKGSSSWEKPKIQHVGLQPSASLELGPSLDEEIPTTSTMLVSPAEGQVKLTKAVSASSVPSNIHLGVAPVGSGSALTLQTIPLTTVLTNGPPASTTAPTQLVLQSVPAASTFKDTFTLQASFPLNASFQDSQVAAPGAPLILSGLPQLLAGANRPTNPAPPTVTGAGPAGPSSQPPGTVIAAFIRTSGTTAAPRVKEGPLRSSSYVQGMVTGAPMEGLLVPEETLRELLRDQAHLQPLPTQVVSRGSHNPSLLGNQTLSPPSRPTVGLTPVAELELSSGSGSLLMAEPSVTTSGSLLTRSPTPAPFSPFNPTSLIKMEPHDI
# Procedure, shortened: as §1
# [15] = biological target: T9, ELK4 (Homo sapiens, UniProt P28324-2 1-405); conditions: protein: recombinant; tags: N-terminal GST; dsDNA, one strand shown
# T9 sequence: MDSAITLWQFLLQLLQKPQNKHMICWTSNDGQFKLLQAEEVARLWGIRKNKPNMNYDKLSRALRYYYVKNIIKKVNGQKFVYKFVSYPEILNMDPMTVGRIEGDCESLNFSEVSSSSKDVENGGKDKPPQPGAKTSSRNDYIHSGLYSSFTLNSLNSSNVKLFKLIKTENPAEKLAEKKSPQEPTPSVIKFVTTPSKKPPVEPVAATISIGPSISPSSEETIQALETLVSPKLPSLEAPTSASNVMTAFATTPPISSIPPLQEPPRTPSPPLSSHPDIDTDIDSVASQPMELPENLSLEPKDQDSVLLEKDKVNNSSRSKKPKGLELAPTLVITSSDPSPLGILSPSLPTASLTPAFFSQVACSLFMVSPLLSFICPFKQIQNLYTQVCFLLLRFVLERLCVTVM
# Procedure, shortened: as §1
# [16] = biological target: T10, ETV2 (Homo sapiens, UniProt O00321 1-342); conditions: protein: recombinant; tags: N-terminal GST; dsDNA, one strand shown
# T10 sequence: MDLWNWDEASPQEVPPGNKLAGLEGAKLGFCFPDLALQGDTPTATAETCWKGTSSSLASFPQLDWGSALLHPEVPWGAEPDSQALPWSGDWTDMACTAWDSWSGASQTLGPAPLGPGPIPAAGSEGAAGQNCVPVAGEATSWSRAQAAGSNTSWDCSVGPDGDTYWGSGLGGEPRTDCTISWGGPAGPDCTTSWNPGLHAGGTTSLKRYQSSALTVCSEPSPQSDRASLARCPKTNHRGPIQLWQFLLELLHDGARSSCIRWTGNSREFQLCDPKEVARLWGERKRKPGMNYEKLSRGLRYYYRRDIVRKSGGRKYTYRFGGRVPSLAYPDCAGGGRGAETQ
# Procedure, shortened: as §1
# [17] = biological target: T11, ELF3 (Homo sapiens, UniProt P78545 1-371); conditions: protein: recombinant; tags: N-terminal GST; dsDNA, one strand shown
# T11 sequence: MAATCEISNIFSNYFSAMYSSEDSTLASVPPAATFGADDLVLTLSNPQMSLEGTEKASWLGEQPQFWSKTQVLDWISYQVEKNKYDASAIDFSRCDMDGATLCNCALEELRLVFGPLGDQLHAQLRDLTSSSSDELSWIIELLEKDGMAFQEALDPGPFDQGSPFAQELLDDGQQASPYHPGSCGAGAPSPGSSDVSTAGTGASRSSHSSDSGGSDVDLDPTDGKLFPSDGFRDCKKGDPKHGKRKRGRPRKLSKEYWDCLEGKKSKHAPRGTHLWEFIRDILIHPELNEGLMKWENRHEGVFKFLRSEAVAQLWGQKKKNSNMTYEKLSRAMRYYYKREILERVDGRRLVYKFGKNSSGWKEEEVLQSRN
# Procedure, shortened: as §1
# [18] = biological target: CRX (Homo sapiens, UniProt O43186 1-299); conditions: protein: recombinant; tags: N-terminal GST; dsDNA, one strand shown
# Chain of CRX (O43186 whole entry): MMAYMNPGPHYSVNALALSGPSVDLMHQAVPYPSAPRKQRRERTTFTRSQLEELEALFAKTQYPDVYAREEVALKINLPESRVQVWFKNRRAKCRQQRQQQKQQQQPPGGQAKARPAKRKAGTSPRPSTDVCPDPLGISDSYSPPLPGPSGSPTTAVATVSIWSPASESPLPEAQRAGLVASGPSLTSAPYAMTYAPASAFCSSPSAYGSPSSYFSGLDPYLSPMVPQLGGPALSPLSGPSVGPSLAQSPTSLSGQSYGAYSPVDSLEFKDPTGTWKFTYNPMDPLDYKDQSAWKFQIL
# Procedure, shortened: as §1
# [19] = biological target: ETV1 (Homo sapiens, UniProt P50549 1-477); conditions: protein: recombinant; tags: N-terminal GST; dsDNA, one strand shown
# Chain of ETV1 (P50549 whole entry): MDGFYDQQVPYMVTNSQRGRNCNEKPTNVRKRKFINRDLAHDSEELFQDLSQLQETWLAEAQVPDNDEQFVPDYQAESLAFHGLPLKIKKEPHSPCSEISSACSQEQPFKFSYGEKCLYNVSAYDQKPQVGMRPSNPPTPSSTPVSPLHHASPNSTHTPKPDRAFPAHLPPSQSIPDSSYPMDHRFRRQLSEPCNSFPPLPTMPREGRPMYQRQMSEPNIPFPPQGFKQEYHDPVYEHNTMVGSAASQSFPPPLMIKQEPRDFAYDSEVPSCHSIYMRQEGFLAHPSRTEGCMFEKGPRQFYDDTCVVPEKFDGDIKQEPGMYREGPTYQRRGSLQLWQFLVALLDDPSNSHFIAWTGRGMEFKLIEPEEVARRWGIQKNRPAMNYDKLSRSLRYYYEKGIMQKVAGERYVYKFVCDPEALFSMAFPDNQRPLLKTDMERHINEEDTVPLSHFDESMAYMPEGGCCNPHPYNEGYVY
# Procedure, shortened: as §1
sequence,measurement,setting,value
TTTTGA,binding signal,[1],"1.13 fold enrichment (6-mer frequency, TF over GST control)"
same,binding signal,[2],"1.18 fold enrichment (6-mer frequency, TF over GST control)"
same,binding signal,[3],"1.13 fold enrichment (6-mer frequency, TF over GST control)"
same,binding signal,[4],"1.11 fold enrichment (6-mer frequency, TF over GST control)"
same,binding signal,[5],"1.17 fold enrichment (6-mer frequency, TF over GST control)"
same,binding signal,[6],"1.17 fold enrichment (6-mer frequency, TF over GST control)"
same,binding signal,[7],"1.13 fold enrichment (6-mer frequency, TF over GST control)"
same,binding signal,[8],"1.04 fold enrichment (6-mer frequency, TF over GST control)"
same,binding signal,[9],"1.06 fold enrichment (6-mer frequency, TF over GST control)"
same,binding signal,[10],"1 fold enrichment (6-mer frequency, TF over GST control)"
same,binding signal,[11],"1.19 fold enrichment (6-mer frequency, TF over GST control)"
same,binding signal,[12],"1.12 fold enrichment (6-mer frequency, TF over GST control)"
same,binding signal,[13],"1.21 fold enrichment (6-mer frequency, TF over GST control)"
same,binding signal,[14],"1.19 fold enrichment (6-mer frequency, TF over GST control)"
same,binding signal,[15],"1.22 fold enrichment (6-mer frequency, TF over GST control)"
same,binding signal,[16],"1.2 fold enrichment (6-mer frequency, TF over GST control)"
same,binding signal,[17],"1.25 fold enrichment (6-mer frequency, TF over GST control)"
same,binding signal,[18],"1.17 fold enrichment (6-mer frequency, TF over GST control)"
same,binding signal,[19],"1.13 fold enrichment (6-mer frequency, TF over GST control)"
